G9a block: blocks human histone lysine methyltransferase G9a; Q96KQ7; G9a H3K9 monomethylation, AlphaScreen, 2 h; Potency, µM (doses to about 102 µM), for inactives: top-dose activity, negative = inhibition, hits mostly inhibitors; actives 8.8% (n = 350,000); note: potency is the fitted concentration of half-maximal effect; % is set by controls: 0 for no effect and ±100 for the full control effect; nearly all actives have a fitted effect of over 75% in size
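Methyltransferase reactions run at room temperature for 2 h (20 nM enzyme, 500 nM biotin-H3K9 peptide, 20 uM SAM) after a 15 min compound preincubation; product detected by AlphaScreen beads and anti-H3K9me1 antibody.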
L3MBTL1 inh: L3MBTL1 (human) inhibition; Q9Y468; AlphaScreen L3MBTL1–H3K9me1 peptide binding; Potency, µM (highest dose often 57.1 µM), for the others: at the top dose activity, negative = inhibition, actives largely listed as inhibitors; actives 0.66% (n = 230,000); AID 485360; note: potency is the fitted concentration of half-maximal effect; % is set by controls: 0 for no effect and ±100 for the full control effect; nearly all actives have a fitted effect of over 60% in size
Target sequence (Q9Y468 whole entry, looked up): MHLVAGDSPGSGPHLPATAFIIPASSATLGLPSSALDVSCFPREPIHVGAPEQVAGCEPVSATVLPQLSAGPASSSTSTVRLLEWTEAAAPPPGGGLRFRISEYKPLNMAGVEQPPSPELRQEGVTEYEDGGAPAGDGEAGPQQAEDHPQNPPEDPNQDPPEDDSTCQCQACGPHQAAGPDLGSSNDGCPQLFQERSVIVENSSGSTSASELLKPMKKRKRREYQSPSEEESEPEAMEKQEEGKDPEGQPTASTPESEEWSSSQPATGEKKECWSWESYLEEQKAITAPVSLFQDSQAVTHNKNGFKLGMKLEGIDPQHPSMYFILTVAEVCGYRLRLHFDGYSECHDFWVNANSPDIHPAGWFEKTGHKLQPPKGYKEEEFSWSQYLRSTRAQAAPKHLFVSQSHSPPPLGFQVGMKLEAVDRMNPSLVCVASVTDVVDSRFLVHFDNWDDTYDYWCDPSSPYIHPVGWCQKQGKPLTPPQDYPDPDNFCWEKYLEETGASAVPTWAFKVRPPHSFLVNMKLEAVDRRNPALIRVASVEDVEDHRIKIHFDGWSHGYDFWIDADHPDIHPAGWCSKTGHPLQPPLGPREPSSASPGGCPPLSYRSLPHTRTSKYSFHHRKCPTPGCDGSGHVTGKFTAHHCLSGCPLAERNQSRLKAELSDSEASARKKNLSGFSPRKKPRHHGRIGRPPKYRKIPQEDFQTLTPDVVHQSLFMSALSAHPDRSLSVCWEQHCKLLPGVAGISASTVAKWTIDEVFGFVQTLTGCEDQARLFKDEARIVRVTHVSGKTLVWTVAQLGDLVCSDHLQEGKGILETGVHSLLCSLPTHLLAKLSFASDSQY
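L3MBTL1 50 nM + b-AHA-H3(1-15)K9me1 75 nM, 30 min RT; compound added, 30 min RT; streptavidin donor/Ni-chelate acceptor beads 10 ug/mL each final, 30 min RT dark; AlphaScreen read.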
HP1b chromo inh: HP1-beta chromodomain-methylated histone interaction inhibition; P83916; Potency, µM (doses to about 114 µM), without a hit: at the top dose activity change, negative = inhibition, hits mostly inhibitors; actives 0.56% (n = 390,000); AlphaScreen HP1-beta / biotin-H3K9me3 peptide binding; note: potency is the fitted concentration of half-maximal effect; nearly all actives have a fitted effect of over 70% in size
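HP1-beta protein (50 nM final) preincubated 30 min at room temperature with biotinylated H3(1-18)K9me3 peptide (50 nM) in PBS pH 7.4, 0.01% Tween-20, then compound added for 30 min. AlphaScreen streptavidin donor/nickel chelate acceptor beads (10 ug/mL final), 30 min dark, luminescence read.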
PI5P4K alpha inh: inhibitors of human PI5P4K alpha | P48426 | PI5P4Kalpha enzyme, ADP-Glo luminescence, 60 min; hits give low values | max response, % | actives 1.2% (n = 330,000); active = max response of -50% or lower; inconclusive = between -30% and -50%; inactive = -30% or higher; note: value at the top dose of about 77 µM; % is set by controls: 0 for no effect and ±100 for the full control effect
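ADP-Glo luminescence end-point read after a 60 min room-temperature kinase reaction of PI5P4Kalpha plus substrate, initiated with ATP at 5 microM final. Buffer: 0.038 M HEPES pH 7.4, EGTA, 0.1% CHAPS, 5% DMSO.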
JMJD2A Tudor: JMJD2A Tudor domain (human) inhibition; Potency, µM (top dose mostly 114 µM), for the others: top-dose activity change, negative = inhibition, most hits filed as inhibitors; AlphaScreen JMJD2A-Tudor / H3K4me3 peptide binding; AID 504339; actives 4.4% (n = 390,000); note: potency is the fitted concentration of half-maximal effect; % is set by controls: 0 for no effect and ±100 for the full control effect; nearly all actives have a fitted effect of over 50% in size
BAZ2B inh: blocks human BAZ2B. AID 504333. actives 4.4% (n = 360,000). Potency, µM (titrated, usually from 114 µM), without a hit: at the top dose activity change, negative = inhibition, usual class: inhibitors. AlphaScreen BAZ2B-H3K14Ac peptide displacement; note: potency is the fitted concentration of half-maximal effect; % is set by controls: 0 for no effect and ±100 for the full control effect; nearly all actives have a fitted effect of over 60% in size
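Inhibition is scored as reduced AlphaScreen emission. The BAZ2B/b-H3(5-23)K14Ac complex (50 nM each) in PBS pH 7.4, 0.01% Tween-20 meets compound (up to 110 uM) for 30 min at RT before bead addition.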
An asterisk follows results filed as active; [ ] = dose if it differs, or a comment. A selection: hits, their analogues and other compounds. The true share with any hit is near 11%. Unless noted, calls come from the whole dose curve; as a rule, active = well fitted inhibition curve with a large enough effect; inconclusive = small, poorly fitted or top-dose-only effect; inactive = no such curve, though single readings can be large or run the other way.

Results for O=C(NCc1ccc(F)cc1)c1ccc(N2CCc3ccccc32)c([N+](=O)[O-])c1 ?
G9a block: 25µM*; L3MBTL1 inh: inconclusive; HP1b chromo inh: 50µM*; PI5P4K alpha inh: -7; JMJD2A Tudor: 18µM*; BAZ2B inh: 7.1µM*

What do the screens show for `CC1=C(c2ccc(C)c(C)c2)S(=O)(=O)N=C1N1CCC(C(=O)NCc2ccc(C)o2)CC1`?
G9a block: 19%[59 µM]; HP1b chromo inh: 1%; JMJD2A Tudor: -9%; BAZ2B inh: -21%

How did COc1cccc(C(=O)N2CCN(C3CCCCC3)CC2)c1 do in these assays?
L3MBTL1 inh: 4%; HP1b chromo inh: -24%; PI5P4K alpha inh: 1; JMJD2A Tudor: 11µM*; BAZ2B inh: inconclusive

What do the screens show for `Cc1ccc(Cc2c[nH]c(=S)s2)cc1`?
G9a block: 7.1µM*; HP1b chromo inh: -14%; PI5P4K alpha inh: -15; JMJD2A Tudor: inconclusive; BAZ2B inh: inconclusive

What do the screens show for `O=C(CCS(=O)(=O)c1ccccc1)NCCS(=O)(=O)c1ccccc1`?
G9a block: 18%; L3MBTL1 inh: inconclusive; HP1b chromo inh: 24%; PI5P4K alpha inh: 1; JMJD2A Tudor: -20%; BAZ2B inh: -16%

What do the screens show for `O=C(Nc1cc(C(F)(F)F)ccc1Cl)C(O)Cc1ccccc1` (stereo unspecified)?
JMJD2A Tudor: 6%

How did CC[C@H](C)NC(=O)CCCCCn1c(=S)[nH]c2c([nH]c3ccc(OC)cc32)c1=O do in these assays?
G9a block: 31%; L3MBTL1 inh: -1%; HP1b chromo inh: 45%; PI5P4K alpha inh: 3; JMJD2A Tudor: -10%; BAZ2B inh: -16%

Results for CCOc1ccc(NS(=O)(=O)c2ccc(-c3cc(C)no3)s2)cc1 ?
G9a block: 12%[59 µM]; HP1b chromo inh: 23%; JMJD2A Tudor: -28%; BAZ2B inh: -1%

How did COc1ccc(-c2sc3cc4c(cc3c2-c2ccc(OCCN3CCCCC3)cc2)OCO4)cc1 do in these assays?
L3MBTL1 inh: -6%; HP1b chromo inh: -14%; PI5P4K alpha inh: -2; JMJD2A Tudor: inconclusive

How did CCOc1ccc(CNS(=O)(=O)c2c(C(=O)N3CCC(C)CC3)c(C)n(C)c2C)cc1OC do in these assays?
G9a block: -3%[59 µM]; HP1b chromo inh: 6%; JMJD2A Tudor: -16%; BAZ2B inh: -21%

How did CC(=O)c1ccc(NC(=O)Nc2sc3nc4n(c(=O)c3c2C)CCC(C)CC4)cc1 (stereo unspecified) do in these assays?
G9a block: -35%[59 µM]; HP1b chromo inh: 21%; JMJD2A Tudor: -21%; BAZ2B inh: -15%

What do the screens show for `O=C(COC(=O)c1ccc(F)cc1F)Nc1cccnc1Cl`?
G9a block: 35%[12.7 µM]; L3MBTL1 inh: -2%; HP1b chromo inh: 34%; PI5P4K alpha inh: 1; JMJD2A Tudor: 5%; BAZ2B inh: -2%

What do the screens show for `CCOC(=O)c1c(NC(=O)c2cc(=O)c3cc(C)ccc3o2)sc2c1CCCC2`?
G9a block: -1%[59 µM]; HP1b chromo inh: 42%; JMJD2A Tudor: -2%; BAZ2B inh: -3%

How did COC(=O)c1c(-c2cccs2)csc1NC(=O)COc1c(C)ccc(C)c1C do in these assays?
G9a block: 1.4µM*; HP1b chromo inh: inconclusive; JMJD2A Tudor: 79µM*; BAZ2B inh: inconclusive

What do the screens show for `Nc1ccccc1SSc1ccccc1N`?
G9a block: 1.6µM*; HP1b chromo inh: inconclusive; PI5P4K alpha inh: -21; JMJD2A Tudor: 32µM*; BAZ2B inh: 45µM*

What do the screens show for `CC(=O)c1ccc(S(=O)(=O)Nc2cccc(-c3ccc(N4CCCCCC4)nn3)c2)cc1`?
G9a block: -19%[59 µM]; HP1b chromo inh: 8%[57 µM]; JMJD2A Tudor: -27%; BAZ2B inh: -4%

Results for CCCN1C/C(=C/c2cccc([N+](=O)[O-])c2)C(=O)/C(=C/c2cccc([N+](=O)[O-])c2)C1 ?
G9a block: inconclusive; L3MBTL1 inh: -1%; HP1b chromo inh: -5%; PI5P4K alpha inh: 1; JMJD2A Tudor: -25%; BAZ2B inh: inconclusive

Results for COc1ccccc1C(=O)NC(=O)COC(=O)CNC(=O)c1ccccc1 ?
G9a block: 1%; L3MBTL1 inh: 0%; HP1b chromo inh: 28%; PI5P4K alpha inh: -3; JMJD2A Tudor: -6%; BAZ2B inh: -4%

Results for COc1ccc(Cn2c(C(=O)O)c(CNCCc3ccco3)c3ccc(C)cc32)cc1 ?
G9a block: inconclusive; HP1b chromo inh: 22%; JMJD2A Tudor: -25%; BAZ2B inh: inconclusive

Results for N#Cc1ccccc1NC(=O)C(=O)NCCc1csc2nc(-c3cccc(F)c3)nn12 ?
G9a block: 14%[59 µM]; HP1b chromo inh: 9%[57 µM]; JMJD2A Tudor: -19%; BAZ2B inh: -3%

Results for O=C(CN(Cc1ccccc1)C(=O)CNS(=O)(=O)c1ccccc1)NCc1ccco1 ?
G9a block: -11%; HP1b chromo inh: -1%; PI5P4K alpha inh: -10; JMJD2A Tudor: 79µM*; BAZ2B inh: -4%

How did O=c1c(Cl)c(Cl)cnn1Cc1nnc(-c2ccc(Cl)cc2)o1 do in these assays?
G9a block: inconclusive; HP1b chromo inh: 35%; PI5P4K alpha inh: -58*; JMJD2A Tudor: -13%

Results for COc1cc(OC)cc(C(=O)NNC(=S)Nc2ccccc2OC)c1 ?
G9a block: 40µM*; L3MBTL1 inh: -4%; HP1b chromo inh: 21%; PI5P4K alpha inh: 5; JMJD2A Tudor: -10%; BAZ2B inh: -7%

What do the screens show for `CSc1nc(N)c2ncn([C@@H]3O[C@H](COP(=O)(O)OP(=O)(O)OP(=O)(O)O)[C@H](O)[C@H]3O)c2n1`?
G9a block: 49%[12.7 µM]

Results for O=C1c2ccccc2C(=O)N1CCN1CCc2ccccc21 ?
G9a block: inconclusive; L3MBTL1 inh: -2%; HP1b chromo inh: 7%; JMJD2A Tudor: inconclusive; BAZ2B inh: 50µM*

How did CCCN1CNc2c(c(=O)[nH]c(=S)n2CCc2cccc(Cl)c2Cl)C1 do in these assays?
HP1b chromo inh: 4%; JMJD2A Tudor: -14%

Results for O=C(c1ccco1)n1nc(-c2ccccc2)nc1NCc1ccco1 ?
G9a block: -26%[12.7 µM]; L3MBTL1 inh: -4%; HP1b chromo inh: -2%; PI5P4K alpha inh: -1; JMJD2A Tudor: 79µM*; BAZ2B inh: 0%

How did FC(F)(F)c1cccc(NCc2n[nH]c(=S)n2C2CCCCC2)c1 do in these assays?
G9a block: 28µM*; L3MBTL1 inh: -1%; HP1b chromo inh: 32%; PI5P4K alpha inh: 7; JMJD2A Tudor: inconclusive; BAZ2B inh: inconclusive

How did CCCCNC(=O)c1cc2cccc([N+](=O)[O-])c2[nH]1 do in these assays?
G9a block: 50µM*; HP1b chromo inh: 17%; PI5P4K alpha inh: -3; JMJD2A Tudor: -27%; BAZ2B inh: inconclusive

Results for COc1ccc(N2CCN(c3nc(Nc4ccc(F)cc4)nc(OC)n3)CC2)cc1 ?
G9a block: 19%; L3MBTL1 inh: 2%; BAZ2B inh: 11%

How did C#CCN1C(=O)S/C(=C\c2ccc(-c3ccc(Cl)c(C(=O)O)c3)o2)C1=O do in these assays?
G9a block: 45µM*; L3MBTL1 inh: inconclusive; HP1b chromo inh: 32%; PI5P4K alpha inh: inconclusive; JMJD2A Tudor: -1%; BAZ2B inh: -32%

Bioassay records from PubChem BioAssay.
